M1 antag – human CHRM1 antagonism. inhibition, % at 3 µM. CHO-K1 hM1, Fluo-8 calcium fluorescence, ACh EC80 antagonist. actives 1.3% (n = 360,000). P11229;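 active = percent inhibition above its own plate's cutoff, namely the mean of that plate's compound wells plus 3 SD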;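 also: peak over basal fluorescence ratio during 140 s after agonist addition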
Target sequence (P11229 whole entry, looked up): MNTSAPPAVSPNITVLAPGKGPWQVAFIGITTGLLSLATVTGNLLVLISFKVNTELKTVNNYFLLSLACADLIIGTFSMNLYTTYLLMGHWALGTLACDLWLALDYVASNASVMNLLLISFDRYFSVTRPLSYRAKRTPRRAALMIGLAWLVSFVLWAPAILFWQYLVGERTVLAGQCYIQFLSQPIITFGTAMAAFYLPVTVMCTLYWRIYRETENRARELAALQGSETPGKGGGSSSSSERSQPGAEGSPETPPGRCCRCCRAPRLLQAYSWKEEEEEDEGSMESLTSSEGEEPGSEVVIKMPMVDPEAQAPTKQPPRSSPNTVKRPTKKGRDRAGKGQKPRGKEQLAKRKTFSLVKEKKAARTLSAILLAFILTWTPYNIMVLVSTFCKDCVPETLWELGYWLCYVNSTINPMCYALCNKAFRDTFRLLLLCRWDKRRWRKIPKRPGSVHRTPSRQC
CHRM1 agonist – human M1 muscarinic receptor agonism. actives 0.33% (n = 360,000). P11229. activation, % at 3 µM. AID 588814. CHO-K1 hM1, Fluo-8 calcium fluorescence, agonist mode; 0% DMSO, 100% acetylcholine EC100;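 active = activation above the run's mean compound activation plus 3 SD, cut at about 16% in these data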;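 also: peak over basal fluorescence ratio within a 140 s kinetic read after compound addition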
M1 PAM – potentiates human M1 receptor response to acetylcholine; AID 588819; CHO-K1 hM1, Fluo-8 calcium fluorescence, ACh EC20; 0% = ACh EC20, 100% = maximal ACh; actives 0.088% (n = 360,000); P11229; activation, % at 3 µM; in the data active = activation above about 19%, passing the limit was not always enough
M1 PAM parental – counter-screen for M1 PAMs: effect in parental CHO-K1 cells | ATP EC20, Fluo-8 calcium fluorescence; 0% at ATP EC20, 100% at ATP max | AID 602247 | actives 0.02% (n = 360,000) | activation, % at 3 µM;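 active = activation above the run cutoff, the mean activation of all test compounds plus 3 SD, cut at about 40% in these data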;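 also: peak over basal fluorescence ratio in a 140 s read after ATP addition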
CHO-K1 Ca antag – nonselective inhibitor or artifact in parental CHO-K1 cells; inhibition, % at 3 µM; actives 0.6% (n = 360,000); AID 602250; ATP-induced calcium, Fluo-8 fluorescence;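 active = inhibition above a per-plate cutoff, the plate's mean sample inhibition plus 3 SD, cut at about 24% in these data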
M1 ag parental – counter-screen for M1 agonists: effect in parental CHO-K1 cells; Fluo-8 calcium fluorescence; scaled to maximal ATP response, vehicle zero; actives 0.48% (n = 360,000); activation, % at 3 µM; AID 602248; in the data active = activation above about 15%;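 also: untransfected CHO-K1 host cells lacking M1 receptor as counterscreen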
Each line names hits and unclear results; the compound was inactive in the other large screens. Most compounds without a hit are left out; they make up all but 2.3% or so of the library.

O=C(Nc1ncc(S(=O)(=O)c2ccc([N+](=O)[O-])cc2)s1)c1ccccc1F	M1 antag 31.7, CHRM1 agonist 29.9
Cc1ccc(C(=O)OCC(=O)NC(=O)c2ccc(C(C)(C)C)cc2)c(O)c1	M1 antag 34
COc1ccc(S(=O)(=O)CCC(=O)N2CCN(c3ccc([N+](=O)[O-])cc3)CC2)cc1	M1 antag 48
CCCc1cc(C(=O)N2CCN(c3ccc(C(F)(F)F)cn3)CC2)sc1C	none
Cc1ccc(CN2C(=O)C(CC(C)C)Nc3ncnc(N4CCN(c5ccccn5)CC4)c32)cc1 (stereo not drawn)	M1 antag 34.2
Fc1ccc(NC(=S)Nc2ccc(F)c(Cl)c2)cc1Cl	M1 antag 23.6, CHO-K1 Ca antag 28.2
COc1cc(SC)ccc1C(=O)Nc1ccc2c(c1)OCCO2	M1 ag parental 17
Nc1ncnc2c1ncn2-c1ccccc1Cl	none
O=S1c2ccccc2Nc2ccccc21	M1 PAM 27
O=C(COC(=O)c1cc(=O)[nH]c2ccccc12)Nc1nc(-c2ccc(F)cc2)cs1	none
CN(C(=O)CC(=O)Nc1ccc(Cl)c(Cl)c1)c1ccccc1	none
Cc1c(CN2CCC(CO)(Cc3cccc(C(F)(F)F)c3)CC2)c2ccccc2n1C	M1 antag 25.6
COc1ccc(CN2C(=O)C(CC(=O)NCCN3CCOCC3)CC(C(=O)N3CCOCC3)=C2C)cc1 (stereo not drawn)	none
OC(c1ccccc1)C(NCCNCc1ccccc1)c1ccccc1 (stereo not drawn)	M1 antag 38
Cc1c(C(=O)OCC(=O)N(C)Cc2ccccc2)oc2ccccc12	none
CCn1c(SCC(=O)Nc2ccc(N3CCOCC3)cc2)nnc1C1CC1	none
C=CCNc1nc(N)c([N+](=O)[O-])c(N2CCCCCC2)n1	none
CN1CCN(CC/C=C2/c3ccccc3Sc3ccc(S(=O)(=O)N(C)C)cc32)CC1	none
CCc1nc2ccc(C(=O)NCCCn3ccnc3)cn2c1N(C)C(=O)c1cccc(OC)c1	none
O=C(COC(=O)CCc1nc2ccccc2c(=O)[nH]1)Nc1ccccc1Cl	none
COc1ccc(-n2nnnc2C(c2cccc3ccccc23)N2CCN(C/C=C/c3ccccc3)CC2)cc1 (stereo not drawn)	none
O=C(C1CCC1)N1CCC(O)(c2cccc(F)c2)CC1	none
COc1ccc(-c2cc(NC=O)c3ncc(-c4cccc(C(=O)NCCN(C)C)c4)n3c2)c(OC)c1	M1 antag 85
COC(=O)c1cc(Br)c(N)cc1OC	none
CCOC(=O)C1(CCOc2ccccc2)CCN(Cc2nccn2CC)CC1	M1 antag 27
CC(C)(C)c1cc(C(=O)NNC(=O)Nc2ccccc2)n(Cc2ccccc2)n1	none
CCOc1ccccc1OCCCC(=O)N1CCN(S(=O)(=O)c2cc(F)ccc2F)CC1	CHO-K1 Ca antag 28.4
CCCN(CCC)CCCNC(=O)C1CCC(CNS(=O)(=O)c2cccc3nsnc23)CC1 (stereo not drawn)	M1 antag 51
CN(C)C(C)(C)C#CCC(c1ccccc1)c1ccccc1	M1 antag 87
CN1CCN(C(=O)CSc2nc(-c3ccncc3)ccc2C#N)CC1	M1 antag 25.9
COc1cc(OC)cc(C(=O)NC(=S)NNC(=O)[C@H]2C[C@@H]2c2ccccc2)c1	CHRM1 agonist 43
COC(=O)c1cc(NC(=O)Cc2ccccc2[N+](=O)[O-])cc(C(=O)OC)c1	M1 ag parental 15
Cc1ccc(-n2ncc3c2CC(C)(C)CC3NC(=O)CCc2ccncc2)cc1 (stereo not drawn)	none
COC(/C(=N/O)c1ccc(Cl)cc1)c1ccccc1 (stereo not drawn)	M1 antag 47, CHO-K1 Ca antag 31
Cc1ccc(S(=O)(=O)NCCC(=O)Nc2cc(F)ccc2C)cc1C	M1 antag 21
CCOC(=O)N1CCN(C(=O)c2ccc(NS(=O)(=O)c3ccc(C)cc3)cc2)CC1	none
CCn1c(SCC(=O)Nc2ccc3[nH]c(=O)[nH]c3c2)nc2ccccc21	M1 antag 49.5
COc1ccc(OC)c(C(=O)c2ccc(C(=O)Nc3ccc4ccccc4c3)cc2)c1	CHO-K1 Ca antag 27
Cc1oc(C(C)(C)C)cc1C(=O)NCc1ccc2c(c1)OCO2	none
CCOC(=O)CCNC(=O)N1CCC(CCC(=O)NCc2ccc(F)cc2)CC1	none
CCCOc1ccc(C(=O)NNC(=S)NC(=O)c2ccccc2)cc1	M1 antag 69.2, CHRM1 agonist 115.4, CHO-K1 Ca antag 42.2, M1 ag parental 105.0
Cc1c(C(=O)OCC(C)(C)CN(C)C)oc2ccccc12	M1 antag 53.4
S=C(NCCc1ccccc1)Nc1ccc(Cl)cc1	none
COc1ccc(C2(C(=O)Nc3ccc(S(=O)(=O)Nc4nc(C)cc(C)n4)cc3)CCCC2)cc1OC	none
O=C(NC(=S)Nc1ccc2c(c1)OCCO2)c1cccc(Br)c1	none
Nc1ccc(C(=O)N/N=C/c2cn(Cc3ccccc3F)c3ccccc23)cc1	none
COc1ccccc1NC(=O)Cn1nnc(-c2ccccc2NS(=O)(=O)c2ccccc2)n1	CHO-K1 Ca antag 28
Cc1ccc2nc(NC(=O)COC(=O)CSc3nc(C)cc(C)n3)sc2c1	none
CCN(c1cccc(C)c1)C(C(=O)Nc1ccc(OC)cc1)c1cc2c(cc1[N+](=O)[O-])OCO2 (stereo not drawn)	none
COc1ccc(CNc2ccc(Cl)cc2)cc1Cn1ccnc1	CHRM1 agonist 17
CCOC(=O)CN1C(=O)N[C@@H](c2cccc(F)c2)C(C(C)=O)=C1C	none
COc1ccc(-c2[nH]ncc2CN(CCO)CC23CC4CC(CC(C4)C2)C3)c(OC)c1	none
CC(C)CCN1C(=O)c2ccccc2C1c1nnnn1C(C)C (stereo not drawn)	none (no result: M1 antag, CHRM1 agonist, M1 PAM)
CC(C)Cn1c(-c2ccc(Br)cc2)c[nH]c1=S	M1 ag parental 15
O=C(Nc1cccc(Cl)c1)Nc1cccc(Cl)c1	none
Cc1ccc2sc(NC(=O)CN3C(=O)CCC3=O)nc2c1C	CHO-K1 Ca antag 29.0
COc1ccc(C(=O)C2CCN(C(=S)NCCc3ccc(OC)c(OC)c3)CC2)cc1	M1 ag parental 18
COC(=O)CC1(C(=O)OC)Nc2cc(Cl)c(Cl)cc2S(=O)(=O)N1O (stereo not drawn)	none
FC(F)(F)c1cc(Cl)c2nc(-c3ccc(Cl)cc3)c(Cc3ccsc3)n2c1	CHO-K1 Ca antag 31 (no result: M1 antag, CHRM1 agonist, M1 PAM)
CCn1c(SCC(=O)c2ccc(NS(=O)(=O)c3ccccc3)cc2)nnc1-c1cccs1	CHO-K1 Ca antag 24
CN1C(=O)c2cccc3c(N(C)C)ccc(c23)C1=O	M1 ag parental 22.5
O=C(NCCS(=O)(=O)NCc1ccccn1)c1ccccc1	none
Cn1c(=O)n(Cc2ccc(F)cc2)c(=O)c2c1nc1n2CCN1Cc1ccco1	none
CCOC(=O)C1CCCN(C(c2ccccn2)c2c(C)[nH]c3ccccc23)C1 (stereo not drawn)	CHRM1 agonist 28
COc1cc(CN2CC(=O)N(c3cccc(Cl)c3C)C2=S)cc(OC)c1OC	M1 ag parental 23
C=CCn1c(COc2ccccc2)nnc1SCc1ccc(C#N)cc1	none
